Reference: PubChem BioAssay (NCATS)
Results filed as inconclusive are left out. Calls of active or inactive are those of the source. The call rests on the fitted dose curve; in most records, active means well fitted curve in the direction sought with a large enough effect; inconclusive means small, poorly fitted or top-dose-only effect, or another doubt; inactive means no such curve, though single readings can be large; an effect the other way counts as inactive or inconclusive.

Experiments:
[1] = Quantitative High-Throughput drug screen in 47 multiple myeloma cell lines against the NCATS MIPE library collection: Delta47_JCRB cell viability assay (AID 1918925; further: nearly all actives have a fitted effect of over 45% in size)
Procedure, shortened: (§1)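 Approved and investigational drugs from MIPE 4.0 were added by pin tool to 500 cells per well. After 48 hours at 37C, ATP-based CellTiter-Glo luminescence indicated remaining viability.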

[2] = Quantitative High-Throughput drug screen in 47 multiple myeloma cell lines against the NCATS MIPE library collection: EJM_DSMZ cell viability assay (AID 1918926; further: nearly all actives have a fitted effect of over 30% in size)
Procedure, shortened: as §1

[3] = Quantitative High-Throughput drug screen in 47 multiple myeloma cell lines against the NCATS MIPE library collection: AMO1_DSMZ cell viability assay (AID 1918927; further: nearly all actives have a fitted effect of over 30% in size)
Procedure, shortened: as §1

[4] = Quantitative High-Throughput drug screen in 47 multiple myeloma cell lines against the NCATS MIPE library collection: ARD_JJKsccE7 cell viability assay (AID 1918929)
Procedure, shortened: as §1

[5] = Quantitative High-Throughput drug screen in 47 multiple myeloma cell lines against the NCATS MIPE library collection: Karpas620_DSMZ cell viability assay (AID 1918959); further: nearly all actives have a fitted effect of over 30% in size
Procedure, shortened: (§2)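 Myeloma cell lines, 500 cells per well, exposed to MIPE 4.0 library compounds for 48 h at 37C, 5% CO2. Viability from ATP by CellTiter-Glo luminescence; normalised to DMSO (100%) and media-only (0%) wells.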

[6] = Quantitative High-Throughput drug screen in 47 multiple myeloma cell lines against the NCATS MIPE library collection: JIM3_ECACC cell viability assay (AID 1918963; further: nearly all actives have a fitted effect of over 35% in size)
Procedure, shortened: as §2

[7] = Quantitative High-Throughput drug screen in 47 multiple myeloma cell lines against the NCATS MIPE library collection: INA6_PLB cell viability assay (AID 1918965; further: nearly all actives have a fitted effect of over 55% in size)
Procedure, shortened: as §2

[8] = Quantitative High-Throughput drug screen in 47 multiple myeloma cell lines against the NCATS MIPE library collection: H1112_PLB cell viability assay (AID 1918967; further: nearly all actives have a fitted effect of over 30% in size)
Procedure, shortened: as §1

[9] = Quantitative High-Throughput drug screen in 47 multiple myeloma cell lines against the NCATS MIPE library collection: KMS27_JCRB cell viability assay (AID 1918970); conditions: KMS27 myeloma cells, CellTiter-Glo ATP viability, 48 h; viability (% of DMSO): at 45.8 µM (top of the series); further: nearly all actives have a fitted effect of over 30% in size
Procedure, shortened: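 Luminescent ATP read-out (CellTiter-Glo, 5 min at room temperature) after 48 h compound exposure of 500 KMS27_JCRB cells per well; DMSO wells define full viability and media-only wells zero.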

[10] = Quantitative High-Throughput drug screen in 47 multiple myeloma cell lines against the NCATS MIPE library collection: KMS12BM_JCRB cell viability assay (AID 1918971); further: nearly all actives have a fitted effect of over 35% in size
Procedure, shortened: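 Relative luminescence from CellTiter-Glo served as the viability signal, referenced to DMSO-treated (100%) and cell-free medium (0%) controls. Treatment lasted 48 hours at 37C with 500 cells per well.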

[11] = Quantitative High-Throughput drug screen in 47 multiple myeloma cell lines against the NCATS MIPE library collection: KMS12PE_JCRB cell viability assay (AID 1918972); further: nearly all actives have a fitted effect of over 30% in size
Procedure, shortened: as §2

[12] = Quantitative High-Throughput drug screen in 47 multiple myeloma cell lines against the NCATS MIPE library collection: KMM1_JCRB cell viability assay (AID 1918960); further: nearly all actives have a fitted effect of over 30% in size
Procedure, shortened: (§3)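 Luminescence from CellTiter-Glo, taken after 5 min at room temperature, reports cellular ATP as viability. Cells (500 per well) had been treated 48 h at 37 °C with MIPE 4.0 compounds, scaled between DMSO and medium-only controls.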

[13] = Quantitative High-Throughput drug screen in 47 multiple myeloma cell lines against the NCATS MIPE library collection: Karpas417_ECACC cell viability assay (AID 1918961); conditions: Karpas417 myeloma viability, CellTiter-Glo ATP luminescence, 48 h; viability (% of DMSO): at 45.8 µM (top of the series)
Procedure, shortened: as §2

[14] = Quantitative High-Throughput drug screen in 47 multiple myeloma cell lines against the NCATS MIPE library collection: KHM11_PLB cell viability assay (AID 1918962); further: nearly all actives have a fitted effect of over 35% in size
Procedure, shortened: as §2

[15] = Quantitative High-Throughput drug screen in 47 multiple myeloma cell lines against the NCATS MIPE library collection: JIM1_ECACC cell viability assay (AID 1918964)
Procedure, shortened: as §1

[16] = Quantitative High-Throughput drug screen in 47 multiple myeloma cell lines against the NCATS MIPE library collection: JJN3_DSMZ cell viability assay (AID 1918966; further: nearly all actives have a fitted effect of over 50% in size)
Procedure, shortened: as §1

[17] = Quantitative High-Throughput drug screen in 47 multiple myeloma cell lines against the NCATS MIPE library collection: Karpas25_ECACC cell viability assay (AID 1918968; further: nearly all actives have a fitted effect of over 35% in size)
Procedure, shortened: as §1

[18] = Quantitative High-Throughput drug screen in 47 multiple myeloma cell lines against the NCATS MIPE library collection: KMS20_JCRB cell viability assay (AID 1918973); further: nearly all actives have a fitted effect of over 45% in size
Procedure, shortened: as §1

[19] = Quantitative High-Throughput drug screen in 47 multiple myeloma cell lines against the NCATS MIPE library collection: ARP1_JJKsccF8 cell viability assay (AID 1918928; further: nearly all actives have a fitted effect of over 40% in size)
Procedure, shortened: as §3

[20] = Quantitative High-Throughput drug screen in 47 multiple myeloma cell lines against the NCATS MIPE library collection: FR4_PLB cell viability assay (AID 1918924; further: nearly all actives have a fitted effect of over 35% in size)
Procedure, shortened: as §2

Measured: Potency
Potency means the concentration at half of the fitted maximal effect.

CON(C)C(=O)N1N=C(c2cc(F)ccc2F)S[C@]1(CCCN)c1ccccc1
inactive: [1] | [2] | [5] | [6] | [7] | [8] | [10]
active: [3] 0.001 µM | [4] 0.001 µM | [9] 0.001 µM | [11] 0.001 µM

Cc1c(-c2cccc3c(CCCOc4cccc5ccccc45)c(C(=O)O)n(Cc4cccnc4)c23)c(COc2ccc(N3CCN([S+](=O)([O-])N(C)C)CC3)cc2)nn1C
active: [1] 14.8 µM | [2] 14.8 µM | [14] 20.9 µM | [7] 16.6 µM | [16] 23.5 µM | [17] 20.9 µM | [10] 23.5 µM
not listed: [6] | [8] | [18] | [19] | [20]
inactive: all other assays above

Fc1ccc(C(c2ccc(F)cc2)N2CCN(CC=Cc3ccccc3)CC2)cc1
inactive: [1] | [2] | [3] | [4] | [5] | [12] | [15] | [8] | [17] | [10] | [11]

CC(C)(C)c1nc(-c2cccc(NS(=O)(=O)c3c(F)cccc3F)c2F)c(-c2ccnc(N)n2)s1
active: [1] 3.32 µM | [2] 20.9 µM | [3] 3.72 µM | [4] 18.7 µM | [5] 20.9 µM | [12] 3.32 µM | [13] 5.9 µM | [14] 5.9 µM | [7] 0.264 µM | [16] 3.32 µM | [8] 8.33 µM | [17] 5.26 µM | [9] 16.6 µM | [11] 1.87 µM

CCN1CCC(n2cc(CNc3cc(Cl)c4ncc(C#N)c(Nc5ccc(F)c(Cl)c5)c4c3)nn2)CC1
inactive: [12]
active: [1] 14.8 µM | [2] 10.5 µM | [3] 6.62 µM | [4] 5.9 µM | [5] 5.9 µM | [14] 16.6 µM | [6] 14.8 µM | [7] 20.9 µM | [16] 20.9 µM | [17] 18.7 µM | [11] 8.33 µM | [18] 16.6 µM

CN1CC(=O)N2C(Cc3c([nH]c4ccccc34)[C@H]2c2ccc3c(c2)OCO3)C1=O (stereo partly drawn)
not listed: [4] | [7] | [8] | [10] | [15] | [16] | [17] | [20]
inactive: all other assays above

C[C@@H]1CC=CC=CC=CC=C[C@@H](O[C@@H]2O[C@H](C)[C@@H](O)[C@H](N)[C@H]2O)C[C@@H]2O[C@](O)(C[C@@H](O)C[C@@H]3O[C@@H]3C=CC(=O)O1)C[C@H](O)[C@@H]2C(=O)O
inactive: [2] | [3] | [4] | [5] | [12] | [15] | [11]
active: [1] 11.8 µM | [19] 4.18 µM | [14] 13.2 µM | [6] 5.9 µM | [7] 18.7 µM | [8] 16.6 µM | [17] 20.9 µM | [10] 10.5 µM

CNC(=O)c1c(-c2ccc(F)cc2)oc2cc(N(CCO)S(C)(=O)=O)c(C3CC3)cc12
active: [20] 23.5 µM | [17] 20.9 µM

NC1(C(=O)N[C@@H](CCO)c2ccc(Cl)cc2)CCN(c2ncnc3[nH]ccc23)CC1
active: [1] 0.0833 µM | [2] 10.5 µM | [3] 1.87 µM | [19] 2.09 µM | [4] 0.0469 µM | [5] 2.64 µM | [12] 0.118 µM | [14] 1.87 µM | [6] 1.05 µM | [15] 0.209 µM | [7] 7.43 µM | [16] 2.96 µM | [8] 7.43 µM | [17] 0.418 µM | [11] 0.418 µM | [18] 1.18 µM

Cc1ccc(NC(=O)Nc2cc(C(F)(F)F)ccc2F)cc1Nc1ccc2c(c1)NC(=O)C2=Cc1ccc[nH]1
active: [1] 4.69 µM | [2] 26.4 µM | [3] 4.18 µM | [4] 3.32 µM | [5] 5.26 µM | [12] 5.9 µM | [13] 2.09 µM | [14] 7.43 µM | [6] 4.18 µM | [15] 4.18 µM | [7] 4.18 µM | [16] 23.5 µM | [8] 11.8 µM | [17] 5.26 µM | [9] 8.33 µM | [11] 2.35 µM

Cc1cccc(-c2[nH]c(C(C)(C)C)nc2-c2ccc3c(c2)OCO3)n1
active: [1] 1.32 µM | [2] 11.8 µM | [19] 16.6 µM | [4] 5.26 µM | [12] 3.72 µM | [13] 1.66 µM | [14] 1.18 µM | [6] 0.833 µM | [15] 6.62 µM | [7] 2.64 µM | [16] 14.8 µM | [8] 1.32 µM | [17] 0.526 µM | [9] 1.32 µM | [10] 18.7 µM | [11] 3.72 µM
inactive: [3]

CC1(COc2ccc3c(c2)ncn3-c2ccc3cccc(N4CCC(N)CC4)c3n2)COC1
active: [20] 1.48 µM | [13] 1.18 µM | [14] 0.0148 µM | [6] 0.0118 µM | [16] 0.418 µM | [8] 0.0083 µM
